Compounds with a hit are over-represented: about 4% of the library has one in this group of screens.
Beta cell apopt = inhibitors of cytokine-induced beta cell apoptosis, primary screen, luminescence; INS-1E cytokine-induced death, ATP luminescence, 48 h; percent of positive-control rescue, neutral wells zero; protection from apoptosis, % (concentration not given with the values); 300,000 tested, 0.8% active; AID 435005, 2010;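 active = Every replicate reaches about 75%, or at least half do and their mean reaches it too, limit read from the data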;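 also: 0% = cytokine-treated negative control wells and 100% = positive control rescue; higher means more ATP so stronger rescue from cytokine killing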
Gli-Sufu antag = Gli-Sufu pathway antagonists, primary screen, luciferase luminescence, Sufu-KO-LIGHT cells, uHTS; Sufu-KO-LIGHT fibroblasts, Gli luciferase reporter luminescence; inhibition, % at 5 µM; 340,000 tested, 0.74% active; AID 588413, 2011;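 active = inhibition above about 55%, limit read from the data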;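 also: 0% = DMSO-treated cells and 100% = wells with medium but no cells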
Mdm2-MdmX inh = inhibitors of human Mdm2-MdmX association, primary screen, cell-based, luminescence, split luciferase, SaOS-2, uHTS; 330,000 tested, 3% active; inhibition, % at 8 µM; SaOS-2 split-luciferase Mdm2/MdmX complementation; AID 485346, 2010;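 active = inhibition of at least 50% at 8 µM in the primary screen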
Target sequence (O15151 whole entry, looked up): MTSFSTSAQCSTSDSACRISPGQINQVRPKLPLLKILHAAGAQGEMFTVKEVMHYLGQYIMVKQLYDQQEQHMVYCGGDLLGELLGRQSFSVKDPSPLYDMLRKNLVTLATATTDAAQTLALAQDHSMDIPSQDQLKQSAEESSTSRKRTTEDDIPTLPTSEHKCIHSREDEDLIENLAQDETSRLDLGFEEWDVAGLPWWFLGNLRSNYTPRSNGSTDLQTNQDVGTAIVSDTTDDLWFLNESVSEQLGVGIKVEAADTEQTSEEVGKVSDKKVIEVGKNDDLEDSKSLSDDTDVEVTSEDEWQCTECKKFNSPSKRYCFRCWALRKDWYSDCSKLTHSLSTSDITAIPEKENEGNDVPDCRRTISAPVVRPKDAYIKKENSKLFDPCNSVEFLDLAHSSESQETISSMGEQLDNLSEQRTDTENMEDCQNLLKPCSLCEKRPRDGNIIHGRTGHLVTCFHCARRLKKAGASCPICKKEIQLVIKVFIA
Target sequence (Q00987 whole entry, looked up): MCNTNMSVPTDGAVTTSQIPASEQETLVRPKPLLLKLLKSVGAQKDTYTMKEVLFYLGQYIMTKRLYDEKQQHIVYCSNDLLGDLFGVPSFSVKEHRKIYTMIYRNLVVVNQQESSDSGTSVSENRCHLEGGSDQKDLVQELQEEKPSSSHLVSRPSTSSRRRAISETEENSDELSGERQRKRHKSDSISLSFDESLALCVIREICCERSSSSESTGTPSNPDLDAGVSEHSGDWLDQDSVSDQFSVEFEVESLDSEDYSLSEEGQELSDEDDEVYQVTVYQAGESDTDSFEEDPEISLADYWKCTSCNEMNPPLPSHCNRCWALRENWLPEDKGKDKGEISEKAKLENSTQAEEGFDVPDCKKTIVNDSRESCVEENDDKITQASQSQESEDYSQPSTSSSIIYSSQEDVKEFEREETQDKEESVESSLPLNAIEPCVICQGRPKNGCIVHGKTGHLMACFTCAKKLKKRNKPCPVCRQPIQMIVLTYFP
Shn3 3UTR inh = reduction of Shn3 3'UTR firefly luciferase signal, primary screen, Schnurri-3 inhibitor project, cell-based, Clone20 osteoblasts, set 2; Clone20 osteoblast Shn3 3'UTR firefly luciferase, 24 h; inhibition, % at 12.5 µM; 360,000 tested, 0.52% active;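 active = mean inhibition of at least 75% with every replicate also reaching 75%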;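 also: 0% = median of neutral control wells and 100% = pilot-screen positive control compound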
PAX8 reporter = inhibitors of PAX8-driven TPO luciferase reporter, primary screen, RMG-I cells, single concentration | 360,000 tested, 1.2% active | inhibition, % at 12.6 µM | AID 652154, 2013 | SteadyGlo, 24 h;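 active = mean replicate inhibition at least 60% with every replicate also reaching 60%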;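 also: luciferase light reporting Pax8 driven TPO promoter activity; plate controls were median of neutral control wells for no effect and mitoxantrone controls for full effect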
CSC inhib = cancer stem cell viability inhibitors, primary screen, luminescence; cancer stem cell-like cells viability; inhibition, % at 7.5 µM; 300,000 tested, 1.1% active; AID 2717, 2010; in the data active = inhibition above about 75%; tested in HMLE shEcad cells
The depositor's hits bear a star; x = not tested or not shown; ! = a repeat was not active.

SMILES	Beta cell apopt	Gli-Sufu antag	Mdm2-MdmX inh	Shn3 3UTR inh	PAX8 reporter	CSC inhib
c1ccc(CSC2=NNC(c3ccccn3)S2)cc1 (stereo not drawn)	51.9	3.1	40.8	-1.7	-2.1	124.6*
Cc1ccc(C(=O)ONc2ccc(N=NC(=O)c3ccccc3O)cc2)cc1	3.9	-16.4	-10.1	-19.7	x	78.4*
C[C@@H]1CN([C@@H](C)CO)C(=O)c2cc(NC(=O)Cc3ccccc3)ccc2O[C@@H](C)CCCCO[C@H]1CN(C)Cc1ccc(C(F)(F)F)cc1	x	x	x	x	76.4*	x
Cc1ccnc(N2C(=O)c3ccccc3C2=O)c1	-13.6	19.7	-17.2	-1.9	20.0	-7.2
Cc1ccc(NC(=O)Nc2nc3ccc(S(C)(=O)=O)cc3s2)cc1	x	-9.9	14.4	-2.4	-3.7	x
CCC(=O)N1C[C@@H](C)[C@H](OC)CN(C)C(=O)c2cc(NC(=O)c3ccc(F)cc3)ccc2OC[C@H]1C	x	x	x	x	-22.1	x
O=C(NCC[C@@H]1CC[C@@H](NC(=O)c2cnccn2)[C@H](CO)O1)c1ccc2c(c1)OCO2	x	x	x	x	-9.9	x
O=C(NC1CCCC1)N[C@H]1CC[C@H](CC(=O)N2CCOCC2)O[C@H]1CO	x	x	x	x	4.6	x
N#C/C(=C\c1c(F)cccc1Cl)c1nn(-c2ccccc2)c(-n2cccc2)c1C#N	44.9	-13.0	11.7	x	25.7	94.5*
COc1ccc(O)c(/C=N/Nc2nc(C)cc(-c3ccccc3)n2)c1	5.4	6.8	29.0	17.5	0.8	30.2
COc1cccc(S(=O)(=O)Nc2ccc3c(c2)C(=O)N(C)C[C@H](OC)[C@@H](C)CN(Cc2ccccc2F)[C@@H](C)CO3)c1	x	x	x	x	65.0*	x
CCOc1ccc(NC(=O)c2ccccc2O)cc1	2.7	-45.6	-119.6	-64.9	x	-10.8
C[C@H](CO)N1C[C@H](C)[C@@H](CN(C)S(=O)(=O)c2ccc(Cl)cc2)OCCCC[C@H](C)Oc2ccc(NS(=O)(=O)c3ccc(Cl)cc3)cc2C1=O	x	x	x	x	86.8*	x
CC(C)c1cn(CC[C@H]2CC[C@@H](NC(=O)Nc3cc(Cl)cc(Cl)c3)[C@@H](CO)O2)nn1	x	x	x	x	18.6	x
N#C[C@@H]1[C@H](c2ccc(C3=CCCCC3)cc2)[C@H](CO)N1C(=O)NC1CCCCC1	x	x	x	x	4.8	x
Cc1ccc(S(=O)(=O)N(C)C[C@@H]2OCCCC[C@H](C)Oc3ccc(NC(=O)NC(C)C)cc3C(=O)N([C@H](C)CO)C[C@@H]2C)cc1	x	x	x	x	-22.5	x
CC(=O)C1(C)CCC2C3C=C(C)C4=CC(=O)CCC4(C)C3CCC21C (stereo not drawn)	x	10.9	x	87.1*	2.9	x
Clc1ccc(SCc2cc(N3CCOCC3)nc(-c3ccccn3)n2)cc1	98.9*	29.8	30.8	29.8	30.9	10.2
CC(C)NC(=O)N(C)C[C@@H]1OCCCC[C@@H](C)Oc2ccc(NC(=O)Nc3ccc(F)cc3)cc2C(=O)N([C@@H](C)CO)C[C@H]1C	x	x	x	x	5.1	x
CCC(=O)Nc1ccc2c(c1)C(=O)N(C)C[C@H](OC)[C@H](C)CN(CC1CC1)[C@H](C)CO2	x	x	x	x	1.8	x
CC(Oc1cccc(Cl)c1)C(=O)Nc1cc(S(=O)(=O)N2CCOCC2)ccc1N1CCCCC1 (stereo not drawn)	110.4*	15.7	42.1	32.2	53.3	-3.1
CCCNC(=O)C[C@@H]1C[C@@H]2c3cc(NC(=O)C4CCOCC4)ccc3O[C@@H]2[C@@H](CO)O1	x	x	x	x	-12.7	x
N#Cc1c(-c2ccc(F)cc2)cc(-c2cccnc2)nc1N	8.6	4.2	12.7	23.7	-29.0	-7.5
COc1ccc(NC(=O)Nc2ccc3c(c2)C(=O)N([C@@H](C)CO)C[C@@H](C)[C@@H](CN(C)Cc2ccc(Cl)c(Cl)c2)OCCCC[C@@H](C)O3)cc1	x	x	x	x	75.1*	x
Cc1ccc(S(=O)(=O)N[C@@H]2CC[C@@H](CC(=O)NCCc3ccncc3)O[C@H]2CO)cc1	x	x	x	x	-10.7	x
SMILES	Beta cell apopt	Gli-Sufu antag	Mdm2-MdmX inh	Shn3 3UTR inh	PAX8 reporter	CSC inhib
CC(C)(C)c1ccc(Oc2ccc(NC(=O)c3cccs3)cn2)cc1	18.0	3.4	29.1	82.2	11.5	84.4*
N/C(=N\NC(=O)c1ccc(F)cc1)c1cc2ccccc2oc1=O	2.1	-10.1	13.8	-14.2	20.1	-1.6
CCCc1c(C(=O)NNc2ccc(C)cc2)cnn1-c1ccccc1	-8.8	7.3	5.3	13.3	-49.6	93.0*
O=C(NCC(c1cccs1)N1CCOCC1)c1ccc(Cl)cc1 (stereo not drawn)	2.6	1.5	43.6	-2.4	20.5	-7.0
COc1ccc2c3c([nH]c2c1)[C@H](CO)N(Cc1ccncc1)CC31CN(Cc2ccc(-c3ccccn3)cc2)C1	x	x	x	x	-49.5	x
CC(=O)Nc1ccc(OCCC[n+]2ccccc2)cc1	-4.9	-3.4	18.3	-6.5	7.4	-8.4
COc1ccc(-n2c(=S)[nH]c3cc(C(=O)Nc4ccccc4OC)ccc3c2=O)c(OC)c1	x	-5.0	17.0	38.9	-3.1	-6.4
Cc1ccnc(NC(c2ccccc2)c2ccc3cccnc3c2O)c1 (stereo not drawn)	x	-7.4	x	38.7	50.5	x
O=C(NC(=S)Nc1nc(-c2ccc(Br)cc2)cs1)c1ccco1	2.6	2.7	-14.3	-6.3	1.5	-4.6
O=C1OCC2=C1C(c1ccc(F)cc1)c1cc3c(cc1N2)OCCO3 (stereo not drawn)	x	57.0*	x	26.0	85.3*	x
CC(=O)C1=C(C)OC(N)=C(C#N)C1c1cccc2ccccc12 (stereo not drawn)	-5.1	4.5	30.9	3.8	7.6	-20.8
C[C@@H]1CN([C@@H](C)CO)C(=O)c2cc(-c3ccccc3F)cnc2O[C@H]1CN(C)C(=O)NC1CCCC1	x	x	x	x	5.3	x
C[C@H]1CN([C@@H](C)CO)C(=O)Cc2cc(NC(=O)NC3CCCCC3)ccc2O[C@H]1CN(C)Cc1ccc(-c2ccccc2)cc1	x	x	x	x	103.2*	x
CCC(CO)Oc1cc(NCc2ccc(C)c(C)c2)c2ncn(C(C)C)c2c1 (stereo not drawn)	101.3*	5.6	25.9	80.1	9.4	x
Cc1ccc(N(C(=O)CCl)C(C(=O)NC2CCCCC2)c2cccnc2)cc1C (stereo not drawn)	1.1	93.4*	x	x	x	88.3*
CCc1nnc(NC(=O)CCS(=O)(=O)c2ccc(C)cc2)s1	-7.2	9.6	41.6	-7.2	64.2*	-14.9
COC(=O)C1=C(C)NC(C)=C([N+](=O)[O-])C1c1ccccc1C(F)(F)F (stereo not drawn)	-1.6	4.4	-9.8	93.0*!	-4.9	-4.1
Cc1cccc(C)c1NC(=O)CN(C)C(=O)c1cc(S(=O)(=O)N(C)C)ccc1N1CCCC1	-3.1	1.6	-6.3	86.6*	-23.2	4.0
